Pf Dd2 inh – Plasmodium falciparum Dd2 growth inhibition; P. falciparum Dd2 growth, SYBR Green, 72 h; Potency, µM (doses to about 28.9 µM), usual class: inhibitors; 120,000 tested, 4.3% active; AID 1347417; active = well fitted inhibition curve with a large enough effect; also: nearly all actives have a fitted effect of over 65% in size
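Infected erythrocytes (Dd2, 0.3% parasitemia, 2.5% hematocrit final) are added to compound in RPMI-1640/Albumax II medium, grown 72 h at 37C in low oxygen, then lysed with saponin/Triton-X containing SYBR Green and read by fluorescence.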
Each line names hits and unclear results; the compound was inactive in the other large screens. Shown is part of a subset that was picked to be rich in hits.

Cc1cc(F)ccc1NC(=O)CCS(=O)(=O)c1cc2c3c(c1)CCN3C(=O)CC2	none
CC[C@H]1CN(C(=O)Nc2cccc(OC)c2)CC[C@H]1CC(=O)NCc1cccnc1	none
Cc1cc(C)n(CC(=O)N[C@@H]2CN(S(C)(=O)=O)C[C@H]2CN(C)C)n1	none
COc1ccc(OC)c(NCc2cccn2-c2nnc(N3CCC(C)CC3)s2)c1	none
COc1ccc(Cn2c(=O)[nH]c3cc(C(=O)N4CCN(c5cc(C)ccc5C)CC4)ccc3c2=O)cc1	none
CC1(C)[C@H](Cc2cc(CCO)on2)C[C@@H]1NC1CCC1	none
CN1CC(c2ccccc2)CC2(CCN(C(=O)C3CCOCC3)CC2)C1 (configuration not stated)	none
CC(C)C1CNC(Cc2ccccc2)CN1C(=O)OC(C)(C)C (configuration not stated)	Pf Dd2 inh 8.9µM
CCc1nc2c(c(-c3ccc(Cl)cc3)n1)CN(C(=O)C1CCCC1)CC2	none
COCC(=O)N1CC(F)(F)C[C@H]1c1nc(-c2cccnc2)no1	none
COCCN1CCCN(C(=O)c2cc(C)cc(C)c2)c2ccccc21	none
COc1cccc(-c2nn(C)c3sc(C(=O)NCc4cc(OC)ccc4OC)cc23)c1	none
COc1ccc(C(=O)N[C@H]2C[C@@H](Cc3cc(CN(C)C)on3)C2(C)C)cc1	none
Cn1c2c(c3ccccc31)CN(C(=O)c1ccccc1)CC2	none
CN(CC1CCOCC1)C(=O)Nc1ccc(F)c(Cl)c1	none
Cc1c(Cl)cccc1NC(=O)CCOc1ccccc1	none
CCN(C(=O)c1noc2c1COc1ccc(C)cc1-2)c1cccc(C)c1	none
COc1ccc2[nH]c3c(c2c1)CCNC31CCN(C(=O)c2ccoc2)CC1	none
N#Cc1ccc(C(=O)NCC2CCOCC2)cc1	none
CCN(CC)c1ccc(C(=O)N2CCCC(n3cc(-c4nc(C)no4)nn3)C2)cc1 (configuration not stated)	none
COCCN1CCCCCC(O)c2cc(C(=O)NCC(C)C)ccc21 (configuration not stated)	none
CC1=C[C@@H](CN(C)CCc2ccccn2)[C@H](C(C)C)C[C@H]1Cc1nnc(-c2ccncc2)o1	Pf Dd2 inh 3.5µM
COc1ccccc1N1CCN(C(=O)c2nc(-c3ccc(C)cc3)n3c2CCCCC3)CC1	none
Cc1noc(C)c1-c1cc2cc(CO)oc2c(NCCN2CCOCC2)n1	none
CC(C)c1nc2c(NC(=O)c3cccc(Br)c3)cccn2n1	Pf Dd2 inh 3.2µM
Oc1ccc(-c2cc3c(cn2)CN(Cc2ccccc2)CCN3)cc1F	Pf Dd2 inh 3.98µM
COc1ccc(NC(=O)NCC2CCN(Cc3ccccc3F)CC2)c(OC)c1	none
O=C(NCc1cc(F)ccc1F)C1CN(S(=O)(=O)c2cccnc2)CC12CCCCC2 (configuration not stated)	Pf Dd2 inh 2.8µM
Cc1nc2c(C(=O)NC(C)c3ccccc3)cnn2c(C)c1Cc1ccccc1 (configuration not stated)	Pf Dd2 inh 8.9µM
COc1ccc(CN2C(=O)c3oc4ccccc4c(=O)c3C2c2ccc(O)c(OC)c2)cc1 (configuration not stated)	none
COc1ccc(C(=O)NC2CCN(c3cc(C(F)(F)F)nc(C)n3)CC2)cc1	Pf Dd2 inh 14µM
COc1ccc(CNC(=O)[C@@H]2CCC[C@@H](NCc3cnn(C)c3)CN(C)C(=O)C2)cc1	none
COc1cc(Cl)c(NC(=O)CCS(=O)(=O)c2cc3c(cc2Cl)NC(=O)CO3)c(OC)c1	none
COc1ccccc1CC(=O)N1CCCc2ncc(C(=O)N3CCC(OC)CC3)cc21	none
FC(F)(F)c1ccc(N2C3CCC2CN(Cc2ccc(-c4ccsc4)cc2)C3)cc1	none
COc1cccc(CN2CCOC3(CCN([S+](=O)([O-])c4cccnc4)CC3)C2=O)c1	none
CCCNC(=O)C1CCC(Cn2c(=O)c3sccc3n(Cc3ccccc3C)c2=O)CC1 (configuration not stated)	none
Cc1cnc(C2CCC2)n1C1CCN(C(=O)C2(c3ccccc3)CC2)CC1	Pf Dd2 inh 13µM
CN(Cc1cccc(C(F)(F)F)c1)C(=O)c1ccc(F)cc1	Pf Dd2 inh 11µM
O=C1CCN(Cc2cccc(F)c2)CCCCCCN1	none
Cc1ccc(NC(=O)c2cc(CN3CCOCC3)on2)cc1Cl	none
Cc1ccccc1CC(=O)N1CCC[C@H]1c1nc(-c2ccc(F)cc2)no1	none
Cc1ccc(NC(=O)CN2C(=O)CSc3ccc(S(=O)(=O)N(C)C)cc32)cc1C	none
O=C(N1CCC2(CC1)CC(Cc1nc(-c3cccnc3)no1)CCO2)C1(c2ccccc2)CC1 (configuration not stated)	Pf Dd2 inh 7.9µM
COc1cc(Cl)c(C)cc1Nc1c2c(nc3ccccc13)CCC2	Pf Dd2 inh 8.9µM
COc1ccc(Nc2nnc(-n3nc(C)cc3C)c3ccccc23)cc1	none
CCCS(=O)(=O)NCCc1sc2nc(-c3ccc(Cl)cc3)nn2c1C	none
CN1CCCCCC(O)c2cc(C(=O)NCCN3CCOCC3)ccc21 (configuration not stated)	none
O=C(O)C[C@@H]1CCN(Cc2ccc(F)cc2)C[C@@H]1CCN1C[C@@H]2C[C@H](C1)c1cccc(=O)n1C2	none
O=C(Nc1cc(F)cc(F)c1)N1CCCC2(C1)Nc1cccnc1NC2=NC1CCCC1 (configuration not stated)	none
Cc1cccc(-c2noc(CNC(=O)c3ccc(C)cc3C)n2)c1	none
Cc1c(C(=O)Nc2ccc(F)cc2)sc2nc[nH]c(=O)c12	none
CCOc1ccc(NC(=O)c2c(NCc3cccnc3)sc3c2CCCC3)cc1	Pf Dd2 inh 13µM
COc1cccc(Cn2c(=O)n(CC3CCC(C(=O)N4CCOCC4)CC3)c(=O)c3sccc32)c1 (configuration not stated)	Pf Dd2 inh 8.9µM
Cc1c(F)cccc1NC(=O)N1CCC(OC2CCN(Cc3ccccc3)CC2)CC1	Pf Dd2 inh 4.5µM
Brc1ccc(-c2nc3ccccn3c2Nc2ccc3c(c2)OCCO3)o1	Pf Dd2 inh 13µM
O=C(c1ccc(F)cc1F)N1CCCN(C(=O)C2CC2)c2ccccc21	none
Fc1ccc(CN2CCC(Cc3nc(-c4cccnc4)n[nH]3)C2)cc1F (configuration not stated)	none
CCn1nccc1C(=O)NCCC1CCN(C(=O)Nc2cccc(C)c2)CC1	none
COc1ccc(C(=O)CC2(O)C(=O)N(Cc3ccccc3Cl)c3ccccc32)cc1 (configuration not stated)	none
O=C(NC1CCCCC1)N1CCCCCC1c1nc(-c2ccncc2)no1 (configuration not stated)	none
Cc1noc2c(-c3cccc(CO)c3)cc(-c3cccc(C(F)(F)F)c3)nc12	none
COc1ccc2[nH]c(C[C@@H]3C[C@@H](C(C)C)[C@H](CN)C=C3C)nc2n1	none
COc1ccc(NC(=O)c2c(OC)cc(=O)n3c2CCCC3)c(C)c1	none
CC(C)N1C(=O)CO[C@H](c2ccc(NC(=O)C3CCOCC3)cc2)[C@H]1CO	none
CC1=C(C(=O)Nc2cccnc2)C(c2ccc(Cl)cc2)n2nc(-c3ccccc3)nc2N1 (configuration not stated)	none
COc1ccc(C)cc1NC(=O)N1CCCC2(C1)Nc1cccnc1NC2=NC1CCCC1 (configuration not stated)	Pf Dd2 inh 1.3µM
O=C1CCN(C(=O)CCCc2c[nH]c3ccccc23)CCCOCCN1	none

Source: PubChem
